Results published in PubChem BioAssay (EPA / NIEHS).
“And” between values parts separate entries of the source, which are not always exact repeats. Equal values may be shown once. A structure can be active in one record and inactive in another. The source made the active and inactive calls. The calls were made as follows: active = hit-call score of the fitted dose curve at least 0.9, where 1 is the maximum; inactive = score below 0.9.

Experiment: ATG_Oct_MLP_CIS: Attagene CIS-FACTORIAL HepG2 Assay for human Octamer-Binding Transcription Factor (Oct) (AID 2282993)
Conditions: HepG2 Attagene cis-factorial Oct reporter, mRNA; actives raise or lower the signal
In short: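 Transfected HepG2 cells, 24 h treatment. Reporter mRNA quantified by RT-PCR–capillary electrophoresis; bidirectional fitting against DMSO.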

SMILES	AC50	outcome
CCc1nn(C)c(C(=O)NCc2ccc(C(C)(C)C)cc2)c1Cl	0.397 µM (active)	
CCOC(=O)CC(SP(=S)(OC)OC)C(=O)OCC (stereo not drawn)	133 µM (active) and 24 µM (active)	
C=CCC1=C(C)[C@@H](OC(=O)[C@@H]2[C@@H](C=C(C)C)C2(C)C)CC1=O	9.45 µM (active)	
CC(C)C1(C)N=C(c2nc3ccccc3cc2C(=O)O)NC1=O (stereo not drawn)		inactive
COP(N)(=O)SC (stereo not drawn)		inactive
Oc1ccccc1-c1ccccc1	50 µM (active)	inactive
CS/C(C)=N/OC(=O)N(C)SN(C)C(=O)O/N=C(\C)SC		inactive
CCCCC(CC)COC(=O)c1ccccc1C(=O)OCC(CC)CCCC (stereo not drawn)		inactive
CCNc1nc(Cl)nc(NCC)n1		inactive
O=C(Nc1ccccc1)Nc1ccnc(Cl)c1	33.5 µM (active)	
CCCCNC(=O)n1c(NC(=O)OC)nc2ccccc21		inactive
CCOC(=O)C(Cl)Cc1cc(-n2nc(C)n(C(F)F)c2=O)c(F)cc1Cl (stereo not drawn)		inactive
O=C(O)c1nc(Cl)ccc1Cl		inactive
COc1nc(C)nc(NC(=O)NS(=O)(=O)c2ccccc2Cl)n1		inactive
CN(C)C(=S)SSC(=S)N(C)C		inactive
C#CCOS(=O)OC1CCCCC1Oc1ccc(C(C)(C)C)cc1 (stereo not drawn)	0.811 µM (active)	
CNC(=S)S	50 µM (active)	inactive
N#Cc1cc(Br)c(O)c(Br)c1	40.1 µM (active)	
CCON=C(CC)C1=C(O)CC(c2c(C)cc(C)cc2C)CC1=O (stereo not drawn)		inactive
O=C(O)COc1nc(Cl)c(Cl)cc1Cl		inactive
Cc1c(F)c(F)c(COC(=O)C2C(/C=C(\Cl)C(F)(F)F)C2(C)C)c(F)c1F (stereo not drawn)		inactive
